PI4K2A block = blocks human PI4K2A kinase activity; Q9BTU6; purified PI4K2A, ADP-Glo luminescence, 1 h; active compounds read low; activity change, negative = inhibition, % at 76.9 µM; 420,000 tested, 0.13% active; AID 1346378; in the data active = activity change below about -50%; inconclusive = mostly about -30% to -49%;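 also: -100% = wells without enzyme as full effect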
Target sequence (Q9BTU6 whole entry, looked up): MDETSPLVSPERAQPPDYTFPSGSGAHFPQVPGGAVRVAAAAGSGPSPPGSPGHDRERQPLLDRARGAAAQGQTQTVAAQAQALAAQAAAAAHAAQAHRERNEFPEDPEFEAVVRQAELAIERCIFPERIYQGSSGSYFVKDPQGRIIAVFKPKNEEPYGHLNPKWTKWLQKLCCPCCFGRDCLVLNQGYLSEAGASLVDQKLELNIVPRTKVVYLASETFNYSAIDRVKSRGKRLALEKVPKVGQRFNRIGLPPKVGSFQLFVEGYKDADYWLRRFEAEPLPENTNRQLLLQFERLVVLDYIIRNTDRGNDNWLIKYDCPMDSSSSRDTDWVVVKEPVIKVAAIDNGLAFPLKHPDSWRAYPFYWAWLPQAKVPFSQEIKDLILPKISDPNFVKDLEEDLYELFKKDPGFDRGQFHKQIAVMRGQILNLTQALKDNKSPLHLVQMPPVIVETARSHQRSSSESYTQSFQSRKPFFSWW
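In this quantitative HTS, ADP production by PI4K2A was quantified luminescently after 1 h at ambient temperature; 100 microM adenosine served as plate-quality control.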
Integrin act MD = integrin-mediated muscular dystrophy alleviation activation | alpha7betagal myoblasts, beta-gal FDG fluorescence, 48 h | Potency, µM (series often up to 38.3 µM), without a hit: at the top dose activation, hits mostly activators | 350,000 tested, 0.064% active | AID 624291;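 also: potency is read from the fitted curve at half-maximal effect; 100% = response of the positive control SU9516; nearly all actives have a fitted effect of over 60% in size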
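Alpha7betagal+/- myoblasts (passage 13) were plated 16-24 hr, then exposed to compounds (1:260 dilution of DMSO stock) for 48 hours at 37C. After MPER lysis, β-galactosidase reporter activity was read as FDG fluorescence (ex 480/em 540) after 30 minutes.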
TrxR1 inh = blocks rat thioredoxin reductase 1. AID 588453. 390,000 tested, 1% active. recombinant rTrxR1, NADPH fluorescence consumption, selenite substrate. Potency, µM (titrated, usually from 114 µM), without a hit: top-dose activity change, negative = inhibition, hits mostly inhibitors. O89049; also: potency is read from the fitted curve at half-maximal effect; nearly all actives have a fitted effect of over 65% in size
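Rat TrxR1 (90 nM in the dispensed reagent) was pre-reduced with 400 uM NADPH for 5 min at room temperature, then incubated with compound for 15 min. After 400 uM selenite was added, NADPH fluorescence (Ex 340/Em 450 nm) was followed for 8 min.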
GALK inh = blocks human galactokinase activity; P51570; Purified GALK, Kinase-Glo residual ATP luminescence; Potency, µM (series often up to 57.5 µM), for the others: top-dose activity change, negative = inhibition, most hits filed as inhibitors; 270,000 tested, 0.007% active; AID 1868; also: potency is read from the fitted curve at half-maximal effect
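Quantitative HTS: GALK 5 nM, ATP 35 uM, galactose 100 uM, 1 h room temperature, then luciferase-based ATP detection.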
LDHA block = LDHA (human) enzyme inhibition; P00338; purified LDHA, NADH/diaphorase-resazurin fluorescence; active compounds read low; activity change, % (values are at about 110 or 230 µM); 480,000 tested, 0.15% active; in the data active = activity change below about -30%; inconclusive = mostly about -25% to -30%;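 also: plate controls were DMSO wells for no effect and wells without enzyme for full effect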
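Resorufin fluorescence (ex540/em590), read at 0 and 20 min after diaphorase/resazurin addition, reports the NADH left after a 5 min room-temperature reaction of 2 nM human LDH5 with 0.06 mM NADH and 0.2 mM pyruvate.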
TrxR1 substrate = substrates of rat thioredoxin reductase 1; O89049; purified TrxR1 substrate turnover, NADPH consumption readout; Potency, µM (titrated, usually from 114 µM), for the others: top-dose activity change, negative = substrate turnover; 390,000 tested, 0.01% active; also: potency is read from the fitted curve at half-maximal effect; nearly all actives have a fitted effect of over 50% in size
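Rat TrxR1, dispensed at 90 nM, was prereduced with 400 uM NADPH (final) for 5 min at ~22 deg C, then incubated with compound 15 min before 400 uM selenite. A first-read NADPH fluorescence drop versus no-compound background flagged substrates.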
The depositor's hits bear a star; [ ] = dose if it differs, or a comment. The list is not random: actives were taken first. Their share in the collection is about 1.1%. Unless noted, calls follow the shape of the dose curve; as a rule, active = well fitted curve in the direction sought with a large enough effect; inconclusive = small, poorly fitted or top-dose-only effect, or another doubt; inactive = no such curve, though single readings can be large; an effect the other way counts as inactive or inconclusive. Unless noted, % is scaled to controls: 0 for no effect and ±100 for the full control effect.

Screening CCC(C)NC(=O)CS(=O)Cc1nc(-c2ccccc2C)oc1C (stereo unspecified) returned PI4K2A block -6.5, Integrin act MD 7.9%, TrxR1 inh 7.08µM*, GALK inh 1.2%, LDHA block 0.4 and TrxR1 substrate 18.3%[57.1 µM].
`Cc1ccc(N2C(=O)C3C4C=CC(CNC(=S)Nc5ccc(Cl)cc5)(O4)C3C2=O)cc1` (stereo unspecified) gave PI4K2A block 1.5, Integrin act MD -26.9%, TrxR1 inh 28.2µM*, GALK inh 0.7%, LDHA block -5.9 and TrxR1 substrate -1.7%.
CCC1S/C(=N/C(=O)NC2CCCCC2)NC1=O (stereo unspecified) was read as PI4K2A block -3.0, Integrin act MD 1.8%, TrxR1 inh 6.7%[57.1 µM], GALK inh -3.2%, LDHA block -1.6 and TrxR1 substrate 9.9%[57.1 µM].
For Cc1ccnc(NC(c2cccnc2)c2ccc3cccnc3c2O)c1 (stereo unspecified) the results were PI4K2A block -1.2, Integrin act MD -40.0%, TrxR1 inh 3.55µM*, GALK inh 0.1%, LDHA block 4.1 and TrxR1 substrate 5.5%.
`COc1ccc(C2CC(c3cccs3)=NN2C(=O)c2ccccc2)cc1OC` (stereo unspecified) gave PI4K2A block 1.1, Integrin act MD 16.4%, TrxR1 inh 13.2%[57.1 µM], GALK inh 0.0%, LDHA block -6.7 and TrxR1 substrate 12.3%[57.1 µM].
COc1ccc2oc(C(=O)NC3=NCCS3)c(C)c2c1 was read as LDHA block 4.6.
CC1(C)CC(=O)C(C(c2ccc(Br)cc2)C2C(=O)CC(C)(C)CC2=O)C(=O)C1 was read as PI4K2A block -8.0, Integrin act MD 21.1%, TrxR1 inh 7.94µM*, GALK inh 3.4%, LDHA block -0.7 and TrxR1 substrate 10.4%.
For O=C(CNS(=O)(=O)c1ccc(Br)s1)N1CCCC1 the results were PI4K2A block 0.3, Integrin act MD 2.4%, TrxR1 inh 7.0%[57.1 µM], GALK inh -4.1%, LDHA block -4.2 and TrxR1 substrate -13.9%.
For CC(=O)N(C1=C(N2CCOCC2)C(=O)c2ccccc2C1=O)c1ccc(C(=O)O)cc1 the results were PI4K2A block -29.0, Integrin act MD 5.0%, TrxR1 inh 7.94µM*, GALK inh 1.4%, LDHA block 13.1 and TrxR1 substrate -3.9%.
CC(=O)Nc1ccc(NC(=O)c2nc(S(=O)(=O)Cc3cccc(C)c3)ncc2Cl)cc1 was read as PI4K2A block inconclusive, Integrin act MD -73.1%, TrxR1 inh 10µM*, GALK inh -5.4%, LDHA block -7.5 and TrxR1 substrate 3.3%.
`CCOC(=O)N1CCN(c2cc(NCCC(=O)O)c3c4c(onc24)-c2ccccc2C3=O)CC1` gave PI4K2A block -57.1*, Integrin act MD -13.1%, TrxR1 inh -35.6%, GALK inh 2.0%, LDHA block 16.2 and TrxR1 substrate -14.8%.
For O/N=C(\c1ccc(O)cc1O)c1ccccc1F the results were LDHA block -31.3*.
`CCN1CCc2c(sc(NC(=S)NC(=O)c3ccccc3)c2C#N)C1` gave PI4K2A block -19.6, Integrin act MD 17.6%, TrxR1 inh 17.8µM*, GALK inh -0.1%, LDHA block -0.2 and TrxR1 substrate -8.3%.
O=C(/C=C\c1ccc(-c2ccccc2)o1)c1ccccc1 was read as PI4K2A block -0.2, Integrin act MD -13.6%, TrxR1 inh 10µM*, GALK inh -0.1%, LDHA block -0.5 and TrxR1 substrate -7.0%.
Screening COc1cc2c(cc1OC)C(NC(=O)C(F)(F)F)C/C2=N\O (stereo unspecified) returned PI4K2A block 1.8, Integrin act MD 11.2µM*, TrxR1 inh 26.8%, GALK inh -2.3%, LDHA block -5.1 and TrxR1 substrate 1.0%.
For CC1CCCN(c2cc(N(C)CCO)c([N+](=O)[O-])c3nonc23)C1 (stereo unspecified) the results were PI4K2A block 3.2, Integrin act MD 14.7%, TrxR1 inh -10.5%[57.1 µM], GALK inh -0.8%, LDHA block 2.2 and TrxR1 substrate -12.8%[57.1 µM].
`Cc1ccsc1CN(CC1CCCO1)C(=O)COc1ccccc1` (stereo unspecified) gave LDHA block -0.7.
For COc1ccc2cnn(CC(=O)Nc3cccc(Cl)c3)c(=O)c2c1OC the results were LDHA block 17.4.
CCN(CC)c1ccc(C(=O)NNC(=O)CCl)cc1 was read as PI4K2A block 0.0, Integrin act MD -24.2%, TrxR1 inh inconclusive, GALK inh -0.9%, LDHA block -12.1 and TrxR1 substrate -18.6%.
`O=[N+]([O-])c1cccc(-c2n[nH]c(=S)n2-c2ccc(Br)cc2)c1` gave PI4K2A block -1.7, Integrin act MD inconclusive, TrxR1 inh inconclusive, GALK inh 4.6%, LDHA block -31.8* and TrxR1 substrate -3.8%.
Screening Cn1ncc2c(=S)nc(Cl)[nH]c21 returned PI4K2A block -8.5, Integrin act MD -22.0%, TrxR1 inh 7.08µM*, LDHA block -10.3 and TrxR1 substrate -14.1%.
Cc1cccn2c(=O)c3cc(C(=O)NC4CCCC4)n(C)c3nc12 was read as PI4K2A block -5.1, Integrin act MD 17.7%, TrxR1 inh 52.4%, GALK inh -4.9%, LDHA block 1.6 and TrxR1 substrate 115.3%.
For COc1ccc(C(=O)NC(NC(=S)Nc2ccc(S(N)(=O)=O)cc2)C(Cl)(Cl)Cl)cc1 (stereo unspecified) the results were PI4K2A block -11.7, Integrin act MD -8.1%, TrxR1 inh -10.2%[57.1 µM], GALK inh 0.0%, LDHA block -33.6* and TrxR1 substrate 1.1%[57.1 µM].
For O=C(N/N=C/c1ccc(-c2ccc(S(=O)(=O)Nc3ncccn3)cc2)o1)c1cc2ccccc2cc1O the results were PI4K2A block inconclusive, Integrin act MD -5.1%, TrxR1 inh inconclusive, GALK inh -14.0%, LDHA block -45.9* and TrxR1 substrate 8.1%.
Screening O=C(/C=C/c1ccc(Br)o1)Nc1nccs1 returned PI4K2A block -12.2, Integrin act MD inconclusive, TrxR1 inh 28.2µM*, GALK inh 9.8%, LDHA block -0.4 and TrxR1 substrate 1.0%.
For COc1cc(/C=N/O)ccc1OCC(=O)NN the results were LDHA block 0.0.
For CCc1ccc(C(=O)/C=C/c2cccc([N+](=O)[O-])c2)cc1 the results were LDHA block 7.1.
Screening O=C(COC(=O)/C=C/c1ccco1)Nc1ncc(C(F)(F)F)cc1Cl returned PI4K2A block -2.8, Integrin act MD -3.6%, TrxR1 inh inconclusive, GALK inh 1.3%, LDHA block 2.5 and TrxR1 substrate -15.9%[57.1 µM].

From PubChem BioAssay
